# Compounds with a hit are over-represented: about 2.8% of the library has one in this group of screens.
# Shn3 inh set2: reduces Shn3 3'UTR luciferase signal in osteoblasts; Clone20 osteoblast Shn3 3'UTR firefly luciferase, 24 h; inhibition, % at 12.5 µM; 360,000 compounds, 0.52% hits;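 active = mean inhibition of at least 75% with every replicate also reaching 75%; inconclusive = mean inhibition at least 75% but some replicate below; inactive = mean inhibition below 75%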;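 also: 0% = median of neutral control wells and 100% = pilot-screen positive control compound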
# HIF-2a block: inhibitors of HIF-2a | 786-0 RCC cells HIF-2a reporter, luciferase luminescence, overnight | inhibition, % at 18.8 µM | 360,000 compounds, 0.72% hits | AID 624352;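 active = inhibition of the luminescence signal of 40% or more relative to plate controls, in a single-dose primary screen at 18.75 µM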
# LMP1 NFkB inh: reduces LMP1-driven NF-kappaB luciferase signal. inhibition, % at 12.5 µM. 350,000 compounds, 0.69% hits. LMP1-induced NF-kappaB luciferase reporter cells, luminescence; in the data active = inhibition above about 41%; inconclusive = no clear call, values can overlap the other calls;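 also: 0% = neutral control wells and 100% = reference inhibitor control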
# PAX8 inh HTS: inhibitors of PAX8 transcriptional activity in RMG-I cells; RMG-I TPO-luciferase reporter, SteadyGlo, 24 h; inhibition, % at 12.6 µM; 360,000 compounds, 1.2% hits; AID 652154;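 active = mean replicate inhibition at least 60% with every replicate also reaching 60%; inconclusive = only one of the two criteria is met; inactive = mean below 60% and not all replicates reaching 60%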;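 also: luciferase light reporting Pax8 driven TPO promoter activity; plate controls were median of neutral control wells for no effect and mitoxantrone controls for full effect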
# TRPM1 prom inh: MITF TRPM1 promoter inhibition in SK-MEL-5 cells; inhibition, % at 12.5 µM; AID 488899; 330,000 compounds, 0.83% hits; SK-MEL-5 TRPM1 promoter luciferase, 24 h;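 active = mean inhibition across replicates of 60% or more, whatever share of single replicates reaches that level; inconclusive = some that reach 60%, reason not given; inactive = mean inhibition across replicates below 60%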
# Peg3 prom inh: reduces Peg3 promoter-driven luciferase expression in HeLa; HeLa PEG-Prom luciferase reporter, luminescence, overnight; inhibition, % at 20 µM; 360,000 compounds, 1.7% hits; AID 588405;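 active = inhibition of at least 50% at 20 µM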
# HIF-2a inh conf: confirmation of HIF-2a inhibitors; shares compounds with HIF-2a block; 786-0 RCC cells, HIF-2a luciferase reporter luminescence, overnight; inhibition, % at 18.8 µM; 1,800 compounds, 56% hits; AID 651580;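 active = mean inhibition across four replicates of at least 40 percent at the single tested concentration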
# HIF-1a counter: HIF-1a inhibition counter-screen for HIF-2a hits; 1,800 compounds, 72% hits; inhibition, % at 18.8 µM; MiaPaCa-2 HIF-1a luciferase reporter, desferoxamine, overnight; shares compounds with HIF-2a block;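 active = mean inhibition of the reporter signal across four replicates at the single tested dose of 50% or more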
# Active calls of the source: *; ? = inconclusive; . = no result shown.
SMILES,Shn3 inh set2,HIF-2a block,LMP1 NFkB inh,PAX8 inh HTS,TRPM1 prom inh,Peg3 prom inh,HIF-2a inh conf,HIF-1a counter
CC12CC[C@H]3[C@@H](CCC4(O)C[C@H](O)CCC34/C=N/NC(=O)c3ccccc3Cl)C1(O)CCC2C1=CC(=O)OC1 (some centres not stated),-1,9,-11,-16,25,7,.,.
O=[N+]([O-])c1ccc(N2CCOCC2)c2c1no[n+]2[O-],61,69*,0,98*,.,96*,58*,101*
C[C@H]1O[C@@H](OC2CC[C@]3(C=O)[C@H]4CC[C@]5(C)[C@@H](C6=CC(=O)OC6)CC[C@]5(O)[C@@H]4CC[C@]3(O)C2)CC2OC(C)(C)OC21 (some centres not stated),9,51*,65*,108*,67*,107*,33,103*
C[C@H]1[C@H](OC(=O)CCC(=O)NCc2ccc(C(=O)O)cc2)O[C@@H]2O[C@@]3(C)CC[C@H]4[C@H](C)CC[C@@H]1C24OO3,82,-2,-72,.,45,36,.,.
O=C(Cc1ccccc1)N1CCCCN2[C@H](CO)[C@H](c3ccc(C#CC4(O)CCCC4)cc3)[C@H]2C1,.,.,.,-3,.,.,.,.
CC=Cc1ccc2n(c1=O)C[C@@H]1[C@@H](CO)[C@H](C(=O)OC)[C@H]2N1CC1CCCCC1 (mixture of isomers),.,.,.,-2,.,.,.,.
COc1ccc(-n2c(O)c(/C=C3\C=Nc4ccc(Br)cc43)c(=O)[nH]c2=O)cc1,12,31,-1,12,6,39,.,.
CC1CC(C)CC(C)C(O)C(C#N)=CC=CCC(C2CCCC2C(=O)O)OC(=O)CC(O)C(C)C1 (configuration not stated),97*,78*,?,102*,92*,51*,76*,104*
CCC(=O)N1[C@@H]2Cn3c(ccc(C4=CCCC4)c3=O)[C@H]1[C@@H](C(=O)OC)[C@@H]2CO,.,.,.,-6,.,.,.,.
C=CCCC[C@@H]1OC(=O)CNC(=O)C([C@@H](C)CC)NC(=O)[C@@H]2CCCN2C(=O)C([C@@H](C)CC)OC(=O)[C@H](Cc2ccccc2)N(C)C(=O)[C@H](C(C)C)NC(=O)C1(C)C (some centres not stated),5,82*,.,55,.,15,-13,104*
C[C@]12CC[C@H](O)C[C@@H]1CC[C@H]1[C@H]3CCC(=O)[C@@]3(C)CC[C@@H]12,33,-4,1,9,.,-4,.,.
CC(=O)OCC12CC(OC(=O)CC(C)C)C(C)=CC1OC1C(O)C(OC(C)=O)C2(C)C12CO2 (configuration not stated),93*,82*,88*,102*,87*,97*,79*,102*
CCCCCCCCCCCCCCCC[N+](C)(C)C,94*,56*,16,93*,25,95*,42*,79*

# Assay outcomes deposited in PubChem by several laboratories.
